Jurkat NFkB inh: inhibitors of induced NF-kB luciferase reporter, primary screen, TCR NF-kB activation inhibitor project, cell-based, luminescence, uHTS; AID 435003, 2010; inhibition, % at 4 µM; actives 0.53% (n = 330,000); Jurkat, PMA/ionomycin-induced NF-kB luciferase reporter; in the data active = inhibition above about 50%
697 NFkB inh: inhibitors of PMA/ionomycin-induced NF-kB reporter, 697 cells, primary screen, B-cell NF-kB inhibitor project, cell-based, luminescence, uHTS | 697 B-cell NF-kB luciferase reporter, 16 h | inhibition, % at 4 µM | actives 0.33% (n = 330,000); in the data active = inhibition above about 35%
Beta apoptosis: inhibitors of cytokine-induced beta cell apoptosis, primary screen, luminescence. protection from apoptosis, % (concentration not given with the values). INS-1E cytokine-induced death, ATP luminescence, 48 h; percent of positive-control rescue, neutral wells zero. actives 0.8% (n = 300,000);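 active = Every replicate reaches about 75%, or at least half do and their mean reaches it too, limit read from the data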;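 note: 0% = cytokine-treated negative control wells and 100% = positive control rescue; higher means more ATP so stronger rescue from cytokine killing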
Gli-Sufu block: Gli-Sufu pathway antagonists, primary screen, luciferase luminescence, Sufu-KO-LIGHT cells, uHTS; Sufu-KO-LIGHT fibroblasts, Gli luciferase reporter luminescence; inhibition, % at 5 µM; actives 0.74% (n = 340,000);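 active = inhibition above about 55%, limit read from the data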;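 note: 0% = DMSO-treated cells and 100% = wells with medium but no cells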
697 NFkB conf: PMA/ionomycin-induced NF-kB reporter inhibitors, 697 retest, confirmation, B-cell NF-kB inhibitor project, cell-based, luminescence, single concentration; inhibition, % at 4 µM; AID 449746, 2010; shares compounds with 697 NFkB inh; 697 B-cell NF-kB luciferase, 16 h; actives 35% (n = 2,000); in the data active = inhibition mostly above about 28%, no sharp cut-off; inactive = mostly below about 22%
The depositor's hits bear a star. Most compounds without a hit are left out; they make up all but 1.8% or so of the library.

Screening O=C(CCC(=O)N1CCSc2ccccc21)NCc1ccc(Cl)cc1 returned Jurkat NFkB inh -2.0, 697 NFkB inh -21.9, Beta apoptosis -9.2 and Gli-Sufu block 0.1.
Screening Cc1ccc(C(=O)c2sc3c(c2N)c(=O)[nH]c(=O)n3CCc2ccccc2)cc1 returned Jurkat NFkB inh 3.9, 697 NFkB inh -16.8, Beta apoptosis -2.2 and Gli-Sufu block 24.9.
COc1ccc2c3c([nH]c2c1)C1CC2C(CC(O)C(OC)C2C(=O)O)CN1CC3 (stereo not drawn) was read as Jurkat NFkB inh 9.9, 697 NFkB inh 15.4, Beta apoptosis 2.1 and Gli-Sufu block -18.8.
Screening CCn1c2ccccc2c2nnc(SCC(=O)Nc3c(C)n(C)n(-c4ccccc4)c3=O)nc21 returned Jurkat NFkB inh -11.6, 697 NFkB inh -8.3, Beta apoptosis -9.3 and Gli-Sufu block -1.3.
Cc1ccc(C(=O)CSc2nnc(COc3cc(C)cc(C)c3)o2)cc1 was read as Jurkat NFkB inh 6.3, 697 NFkB inh 36.2*, Beta apoptosis -1.3, Gli-Sufu block 3.6 and 697 NFkB conf 55.3*.
Screening CCOC(=O)c1cccc(NC(=O)Nc2ccc(OCC)cc2)c1 returned Jurkat NFkB inh -25.0, 697 NFkB inh -54.3, Beta apoptosis -1.2 and Gli-Sufu block -84.1.
Screening O=C(COC(=O)C1CCN(S(=O)(=O)c2ccc3c(c2)OCCO3)CC1)NC1CCCCC1 returned Jurkat NFkB inh 8.2, 697 NFkB inh 35.6*, Beta apoptosis -6.8, Gli-Sufu block -3.6 and 697 NFkB conf 10.2.
`CCOc1ccc(C2N(c3cc(Cl)ccc3OC)C(=O)C3CCCN32)cc1OC` (stereo not drawn) gave Jurkat NFkB inh -9.8, 697 NFkB inh 6.2, Beta apoptosis -9.2 and Gli-Sufu block -6.3.
`CCCCCC/C=C/c1ccc(OC)c([C@H]2[C@H]3C=CC[C@@H](C)[C@@H]3C(=O)N2Cc2ccccc2)c1` gave Jurkat NFkB inh 8.6, 697 NFkB inh 68.0*, Beta apoptosis 20.3, Gli-Sufu block -3.9 and 697 NFkB conf 27.9*.
`Nc1ccc(Cc2nc3cc4ccccc4cc3[nH]2)cc1` gave Jurkat NFkB inh -83.3, 697 NFkB inh inactive, Beta apoptosis -1.4, Gli-Sufu block -33.8 and 697 NFkB conf -343.6.
Screening CC(C)CC(=O)Nc1cccc(NC(=O)CC(C)C)n1 returned Jurkat NFkB inh 5.3, 697 NFkB inh 11.0, Beta apoptosis -3.3 and Gli-Sufu block -4.2.
CCOc1cc(C)c(C(C)C)cc1S(=O)(=O)N1CC(C)OC(C)C1 (stereo not drawn) was read as Jurkat NFkB inh 5.4, 697 NFkB inh 16.3, Beta apoptosis -3.1 and Gli-Sufu block 0.2.
Cc1cccc(C(=O)NNC(=O)c2ccccc2-n2cccc2)c1 was read as Jurkat NFkB inh 15.8, 697 NFkB inh 12.0, Beta apoptosis -2.4 and Gli-Sufu block 2.9.
Screening Cc1sc(NC(=O)c2ccco2)c(C(c2cccnc2)N2CCC(C)CC2)c1C (stereo not drawn) returned Jurkat NFkB inh 36.1, 697 NFkB inh 35.7*, Beta apoptosis -0.9, Gli-Sufu block 11.3 and 697 NFkB conf -11.8.
For COc1ccc(C=C(C(C)=O)C(C)=O)cc1OC the results were Jurkat NFkB inh -8.5, 697 NFkB inh 42.7*, Beta apoptosis 1.8, Gli-Sufu block 10.7 and 697 NFkB conf 30.3*.
`COc1ccc(NC(=O)c2cc3c(Cl)nc4ccccc4c3s2)cc1OC` gave Jurkat NFkB inh 10.7, 697 NFkB inh 43.6*, Beta apoptosis 33.7, Gli-Sufu block 42.7 and 697 NFkB conf 39.2*.
For CC1CCC2(CC1)NC(=O)N(NC(=O)c1ccc(OC(C)C)cc1)C2=O (stereo not drawn) the results were Jurkat NFkB inh -6.7, 697 NFkB inh -10.1 and Gli-Sufu block -7.0.
CCOC(=O)Cc1csc(NC(=O)c2cc3ccccc3o2)n1 was read as Jurkat NFkB inh -17.4, 697 NFkB inh 0.7, Beta apoptosis -11.4 and Gli-Sufu block 6.1.
`COCC(=O)Nc1c(C(=O)Nc2ccccc2OC)oc2ccccc12` gave Jurkat NFkB inh -0.2, 697 NFkB inh 17.9, Beta apoptosis 2.3 and Gli-Sufu block -9.6.
CCn1c(=O)c2cc(C(=O)NC(C)C)sc2c2ccccc21 was read as Jurkat NFkB inh 4.3, 697 NFkB inh 37.4*, Beta apoptosis 1.8, Gli-Sufu block 17.0 and 697 NFkB conf 28.4*.
For Cc1ccc(C(=O)/C=C/c2cn(CN3CCN(C)CC3)c3ccccc23)cc1 the results were Jurkat NFkB inh 7.9, 697 NFkB inh -89.7, Beta apoptosis -17.5 and Gli-Sufu block -23.8.
For O=C(O)CCSc1ncnc2sc(-c3ccccc3)cc12 the results were Jurkat NFkB inh 21.7, 697 NFkB inh 80.7*, Beta apoptosis -3.3, Gli-Sufu block 45.7 and 697 NFkB conf 62.5*.
Screening CC(C)(C)c1ccc(-c2noc(CCC(N)=O)n2)cc1 returned Jurkat NFkB inh 19.1, 697 NFkB inh 93.0*, Beta apoptosis -3.3, Gli-Sufu block 75.8* and 697 NFkB conf 93.9*.
`N#Cc1ccccc1COc1ccc(/C=C/C(=O)O)cc1` gave Jurkat NFkB inh 13.7, 697 NFkB inh 38.5*, Beta apoptosis 0.3, Gli-Sufu block 21.7 and 697 NFkB conf 38.4*.
Screening CN(C)c1ncnc2c1ncn2-c1ccccc1 returned Gli-Sufu block -38.5.
Nc1nn(-c2ccccc2)c(N)c1N=Nc1ccccc1F was read as Jurkat NFkB inh -30.4, 697 NFkB inh -444.0, Beta apoptosis 3.4, Gli-Sufu block -107.5 and 697 NFkB conf -254.5.
`COc1ccc2c(c1)SCC(=O)N2C` gave Jurkat NFkB inh -3.3, 697 NFkB inh 31.0, Beta apoptosis -0.9 and Gli-Sufu block 4.1.
Cc1c(/N=C(\[O-])Nc2ccc(Br)cc2)sn[n+]1C was read as Jurkat NFkB inh -85.9, 697 NFkB inh -274.5, Beta apoptosis 7.7, Gli-Sufu block -76.8 and 697 NFkB conf -263.6.
For Cc1noc(C)c1COc1ccc(C(=O)OCC(=O)Nc2cccc(S(=O)(=O)N3CCOCC3)c2)cc1 the results were Jurkat NFkB inh 5.4, 697 NFkB inh 38.8*, Beta apoptosis -1.0, Gli-Sufu block -3.6 and 697 NFkB conf -0.1.
Screening COCC1CCCN(Cc2nc(C(c3ccccc3)c3ccccc3)no2)C1 (stereo not drawn) returned Jurkat NFkB inh 10.5, 697 NFkB inh 12.5, Beta apoptosis -0.6 and Gli-Sufu block -3.6.
Screening O=C(CCCN1C(=O)S/C(=C\C=C\c2ccccc2)C1=O)Nc1ccc(O)cc1 returned Jurkat NFkB inh -32.5, 697 NFkB inh 39.5*, Beta apoptosis -0.8, Gli-Sufu block 30.8 and 697 NFkB conf 32.0*.
